High-throughput results from PubChem.
Lassa entry inh = inhibitors of Lassa virus binding or cell entry. 1.2% of 300,000 active. Lassa virus pseudotype entry inhibition, cell reporter. Potency, µM (top dose mostly 37.9 µM), for the others: top-dose activity change, negative = inhibition, usual class: inhibitors; calls by dose curve; tested in HEK293 cells; note: potency is the fitted concentration of half-maximal effect; nearly all actives have a fitted effect of over 50% in size
MARV entry inh = inhibitors of Marburg virus binding or cell entry | Marburg virus pseudotyped entry inhibition, cell reporter | Potency, µM (series often up to 37.8 µM), without a hit: at the top dose activity change, negative = inhibition, most hits filed as inhibitors | 1.8% of 300,000 active; calls by dose curve; tested in HEK293 cells; note: potency is the fitted concentration of half-maximal effect
HCMV antiviral = inhibitors of human cytomegalovirus. HFF cells, HCMV-luciferase reporter, 72 h; active compounds read low. activity change, negative = inhibition, % at 57.5 µM. 4.5% of 410,000 active. AID 1259415; in the data active = activity change below about -60%; inconclusive = no clear call, values can overlap the other calls; inactive = above about -39%
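Cell-based, HFFs, 1000 cells/well, 16 h 37C; cpds in DMSO + HCMV-luc, MOI 1 PFU/cell; 72 h 37C; OneGlo luminescence after 5 min RT; norm. to buffer vs Salinomycin 10uM.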
FMDV antiviral = blocks foot and mouth disease virus. FMDV antiviral cell-based qHTS. Potency, µM (titrated, usually from 57.9 µM), for inactives: at the highest dose activity change, negative = inhibition, most hits filed as inhibitors. 1.2% of 410,000 active. AID 1159524; calls by dose curve; tested in HEK293T cells; note: read-out not given here; potency is the fitted concentration of half-maximal effect; nearly all actives have a fitted effect of over 45% in size
* hit, by the source's call; ? = inconclusive; . = no result shown; [ ] = another dose, or the depositor's remark. Shown are actives, neighbours in structure and some others; about 6.2% of the full set was active somewhere. % is set by controls: 0 for no effect and ±100 for the full control effect.

SMILES	Lassa entry inh	MARV entry inh	HCMV antiviral	FMDV antiviral
CCC(=O)Nc1nonc1-c1nc2ccccc2n1Cc1ccccc1	-9%	-12%	7	-14%
COc1cc(/C=C2/C(=O)N(C)C(=S)N2C)ccc1OCc1cccc(F)c1	-7%[46.1 µM]	7%[46.1 µM]	-68*	-1%
CC(C)(C=O)C1=CC(=O)c2ccccc2C1=O	?	?	0	35µM*
CC(C)(C)OC(=O)N1CCC(c2c(C(=O)N3CCC(c4ccccc4)C3)cnn2-c2cccc(Cl)c2)CC1 (stereo not drawn)	?	.	27	-29%
Cc1ccc(OCCC(=O)NNC(=O)c2ccncc2)cc1	.	.	18	-15%
CCOC(=O)COc1ccccc1C1C(C(=O)OC)=C(C)NC2=C1C(=O)c1ccccc12 (stereo not drawn)	-7%[46.1 µM]	?	-9	-18%
CCN1C(=O)c2ccc(C(=O)Nc3cccc(C(=O)O)c3)cc2C1=O	-7%	16%	-10	14µM*
CCn1c(SCC(=O)c2cccs2)nnc1-c1cccs1	?	23%	42	55%
COc1ccc(OC)c(NC(=O)CSc2nc3n[nH]c(C)c3c(=N)n2-c2cccc(Cl)c2C)c1	-6%[46.1 µM]	18µM*	?	?
CCO[C@H]1OC(C(=O)NC2CC2)=C[C@@H](c2ccc3c(c2)OCO3)[C@@H]1CCCO	.	.	15	-7%
O=c1cc(C(F)F)oc2c1ccc1ccccc12	20%	3%	-6	.
O=C(Cc1ccccc1)Nc1cccc(-c2nnc(-c3ccco3)o2)c1	-1%	0%	-18	0%
COc1ccc(OCC(=O)Nc2ccc(N3CCN(C(=O)c4ccco4)CC3)cc2)cc1	14%	?	?	-6%
COc1ccc(NC(=O)CN(C)C(=O)c2ccc(=O)[nH]c2)cc1	0%	13%[46.1 µM]	-20	1%
COc1ccc(-c2nnc(SCC(=O)N(Cc3ccccc3)C(C)(C)C)o2)cc1OC	?	?	-95*	11µM*
C/C(CCC1CC(C)(C)OC1=O)=N\NC(N)=S (stereo not drawn)	22%	?	-93*	-2%
O=C(CCCN1C(=O)/C(=C\c2cccs2)SC1=S)Nc1cccnc1	-14%	-21%	-93*	0%
Cc1nc(SCC(=O)c2cccs2)c2oc3ccccc3c2n1	?	16%	12	30%
CCOC(=O)c1ccc(NC(=O)Nc2nc3ccccc3s2)cc1	.	.	-35	0%
CCOc1ccc(CNC(=O)c2ccc3c(c2)N(Cc2ccccc2)CCS3)cc1	.	?	-28	13%
O=c1c2ccccc2sn1-c1ccccc1F	.	.	-109*	0%
COc1nc(-c2ccc(C)cc2)ccc1-c1noc(-c2cccnc2)n1	8%	7%	0	-15%
O=C1NC(=O)N(CCC2=CCCCC2)C(=O)/C1=C/c1ccc(O)cc1	.	7%	-29	-13%
Cc1sc(NC(=O)c2ccccc2)c(C(c2ccc(Cl)cc2)N2CCN(CCO)CC2)c1C (stereo not drawn)	?	?	3	11%
CCOC(=O)c1c(-c2ccc(C)s2)csc1N	.	.	?	-14%
SMILES	Lassa entry inh	MARV entry inh	HCMV antiviral	FMDV antiviral
Clc1ccc2c(NCc3ccccn3)ccnc2c1	.	.	-72*	?
CC(C)c1nnc(NC(=O)C2CCN(c3cnccn3)CC2)s1	2%	9%	-6	3%
CCc1c(-c2ccc(OC)c(OC)c2)ncn1CCc1ccccc1OC	.	.	-28	.
Clc1cccc(N2CCNCC2)c1Cl	7%	?	26	-25%
CCOc1ccccc1CN(CCc1ccc2c(c1)OCO2)Cc1cc(OC)c(OC)cc1OC	?	10µM*	-9	-22%
O=C(COC(=O)c1ccccc1)Nc1ccccc1Br	-4%	7%[46.1 µM]	-9	27%
O=C(Nc1cccc2ncccc12)c1ccc(F)cc1	8%	-5%	-64*	-8%
Cc1ccc(Nc2nnc(-c3ccc(C)c(S(=O)(=O)NCc4nc5ccccc5[nH]4)c3)c3ccccc23)cc1	?	?	12	47%
Cc1ccc(C[n+]2cccc(-c3ccccc3)c2)c(C)c1	?	?	-96*	?
CCCCOc1c(Cl)cc(C(=O)N(Cc2ccc(C)o2)C2CCS(=O)(=O)C2)cc1Cl (stereo not drawn)	-2%[46.1 µM]	?	-110*	?
CC(=O)c1ccc(NC(=O)c2ccc3c(c2)N(Cc2cccc(Cl)c2)C(=O)c2ccccc2S3=O)cc1 (stereo not drawn)	-3%[46.1 µM]	.	-33	-13%
CCCCCOc1ccc(NC(=O)c2cc(SC)ccc2Cl)cc1	8%	-1%	-60*	-11%
CC(C)(C)c1ccc(C(=O)Nc2ccc(CN3CCS(=O)(=O)CC3)cc2)cc1	?	?	-80*	?
COc1ccc(Br)c(Cn2c(C)c(C(=O)N(C)Cc3ccc(F)cc3)sc2=O)c1	.	.	-85*	?
Oc1ccccc1N1CCN(C(=S)Nc2ccc(SC(F)F)cc2)CC1	5µM*	?	?	?
COC(=O)c1cc(Sc2c(Cl)cccc2Cl)ccn1	-24%	11µM*	-39	-14%
Fc1ccc(-c2cn(-c3ccccc3)c3[n+]2CCS3)cc1	-27%[46.1 µM]	2%[46.1 µM]	-25	-20%
CCOc1ccc(NC(=S)NNc2ccnc3cc(Cl)ccc23)cc1	-1%	?	54	?
CCN(Cc1ccncc1)Cc1nc(Cc2ccccc2Cl)no1	.	.	-61*	?
CCN(c1ccc(OC)cc1)S(=O)(=O)c1nnc(NC(=O)C(C)C)s1	-30%[46.1 µM]	?	-32	-9%
C[C@H]1CCC/C=C/[C@@H]2C[C@H](O)C[C@H]2[C@@H](O)/C=C/C(=O)O1	0.4µM*	0.28µM*	-76*	-20%
Cc1cccc(C(=O)NC2CCN(C(=O)Nc3ccccc3C)CC2)c1	.	.	-103*	-16%
CC1(C)N=C(N)N=C(N)N1c1cccc(C#N)c1	2.5µM*	?	-77*	-13%
COc1ccc(NC(=O)CN(C)S(=O)(=O)c2ccc3nc(C)sc3c2)cc1Cl	-2%[46.1 µM]	-2%[46.1 µM]	-69*	?
CCC(C)c1ccccc1N1CC(C(=O)Nc2ccccc2N2CCCC2)CC1=O (stereo not drawn)	-12%	-20%	.	-17%
SMILES	Lassa entry inh	MARV entry inh	HCMV antiviral	FMDV antiviral
CC(C)(C(=O)O)c1ccc(C(O)CCCN2CCC(C(O)(c3ccccc3)c3ccccc3)CC2)cc1 (stereo not drawn)	-12%	?	2	0%
COC(=O)c1ccc(Cn2nc(-c3ccc(C)cc3)ccc2=O)cc1	25%[46.1 µM]	17%[46.1 µM]	-7	-22%
O=c1c2ccccc2sn1-c1ccccc1	?	?	-83*	?
O=C(CCS(=O)(=O)c1ccccc1)Nc1ccc(N2CCOCC2)cc1	26%[46.1 µM]	2%[46.1 µM]	-16	9%
COc1ccc(NC(=O)c2ccc3oc(=O)c(S(=O)(=O)c4ccc(F)cc4)cc3c2)cc1OC	-3%[46.1 µM]	-14%[46.1 µM]	7	?
COc1ccccc1N1CCN(C(c2ccc(Cl)cc2)c2nnnn2C(C)(C)C)CC1 (stereo not drawn)	?	?	-66*	?
CCOC(=O)c1ccc(N2C(=O)c3[nH]nc(-c4ccc(OCC)cc4)c3C2c2ccc(OC)cc2OC)cc1 (stereo not drawn)	?	?	8	-20%
CCCCNc1c(-c2cccc(-c3ccc(OC)cc3)c2)nc2cc(C)ccn12	.	.	-102*	25µM*
